“And” between values parts separate entries of the source, which are not always exact repeats. Equal values may be shown once. Compounds without any hit were thinned out: in the full panel of roughly 83,000, 20% have a hit.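 Plates (96-well) were seeded with cells, treated with compound at one concentration, and incubated for 48 hours before percent growth was determined.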 The source made the active and inactive calls. The calls were made as follows: active = growth percent below 10; inactive = the rest.
Assays:
Assay in all cases: NCI-60 one-dose screen, 48 h (100 = growth as untreated, 0 = no growth, -100 = all killed)
Conditions in all cases: 10 µM unless noted
NCI-H23 lung = tested on: NCI-H23 lung
NCI-H226 lung = tested on: NCI-H226 lung
NCI-H322M lung = tested on: NCI-H322M lung
HOP-62 NSCLC = tested on: HOP-62 NSCLC
NCI-H460 lung = tested on: NCI-H460 lung
HOP-92 NSCLC = tested on: HOP-92 NSCLC
NCI-H522 lung = tested on: NCI-H522 lung
786-0 renal = tested on: 786-0 renal
COLO 205 colon = tested on: COLO 205 colon
DU-145 prostate = tested on: DU-145 prostate
K-562 leukemia = tested on: K-562 leukemia
MALME-3M melanoma = tested on: MALME-3M melanoma
MDA-MB-231 breast = tested on: MDA-MB-231 breast
RXF 393 renal = tested on: RXF 393 renal
SF-268 CNS = tested on: SF-268 CNS
SF-295 CNS = tested on: SF-295 CNS
SF-539 CNS = tested on: SF-539 CNS
M14 melanoma = tested on: M14 melanoma
A549/ATCC NSCLC = tested on: A549/ATCC NSCLC
UACC-257 melanoma = tested on: UACC-257 melanoma

| Compound | growth (NCI-H23 lung) | growth (NCI-H226 lung) | growth (NCI-H322M lung) | growth (HOP-62 NSCLC) | growth (NCI-H460 lung) | growth (HOP-92 NSCLC) | growth (NCI-H522 lung) | growth (786-0 renal) | growth (COLO 205 colon) | growth (DU-145 prostate) | growth (K-562 leukemia) | growth (MALME-3M melanoma) | growth (MDA-MB-231 breast) | growth (RXF 393 renal) | growth (SF-268 CNS) | growth (SF-295 CNS) | growth (SF-539 CNS) | growth (M14 melanoma) | growth (A549/ATCC NSCLC) | growth (UACC-257 melanoma) |
| --- | --- | --- | --- | --- | --- | --- | --- | --- | --- | --- | --- | --- | --- | --- | --- | --- | --- | --- | --- | --- |
| CCCCCCCCCCCCCCCC[N+](C)(C)Cc1ccccc1 | 9.06% (active) and -49.4% (active) | 21.5% (inactive) and -6.4% (active) | 63.3% (inactive) and 33.8% (inactive) | 17.9% (inactive) and -86.3% (active) | 15.7% (inactive) and -100% (active) | -39.2% (active) and -55.5% (active) | 4.46% (active) and -58.2% (active) | 11% (inactive) and -94.1% (active) | -30.4% (active) and -100% (active) | 26.7% (inactive) and -40.3% (active) | 15% (inactive) and -22.5% (active) | -25% (active) and -55.5% (active) | -41.4% (active) and -70.1% (active) | 0.124% (active) | 0.106% (active) and -74.5% (active) | 20.6% (inactive) and -28.5% (active) | -61.2% (active) and -99.3% (active) | -45.6% (active) and -88.7% (active) |  |  |
| CCCn1cc2c3c(cccc31)[C@H]1C[C@@H](C)CN(C)[C@@H]1C2 | 77% (inactive) | 93.4% (inactive) | 89.4% (inactive) | 86.4% (inactive) | 95.7% (inactive) | 29.7% (inactive) | 85.9% (inactive) | 81.7% (inactive) |  | 99.8% (inactive) |  |  | 78.3% (inactive) | 86.6% (inactive) | 94.8% (inactive) |  | 85.1% (inactive) | 89.3% (inactive) | 96% (inactive) | 78.6% (inactive) |
| CC1=C(C)C(=O)O[C@@H]([C@](C)(O)[C@]2(O)CC[C@@]3(O)[C@@H]4C[C@H]5O[C@]56CC=CC(=O)[C@]6(C)[C@H]4CC[C@]23C)C1 | -22% (active) | -45.2% (active) | -15.5% (active) | 2.69% (active) | 5.64% (active) | 15.7% (inactive) | -59.5% (active) | -30.7% (active) | -83.1% (active) | 7.11% (active) | 3.63% (active) | -4.58% (active) | 30.3% (inactive) |  | -22.6% (active) | 4.3% (active) | -10.1% (active) | 11.3% (inactive) | 7.89% (active) | 6.11% (active) |
| COc1cc(C=C2C(=O)NC(=O)NC2=O)ccc1O | 98.1% (inactive) | 96.1% (inactive) | 117% (inactive) | 100% (inactive) | 108% (inactive) | 113% (inactive) | 96.9% (inactive) | 99.7% (inactive) | 109% (inactive) | 124% (inactive) | 109% (inactive) | 136% (inactive) | 96.5% (inactive) | 84.4% (inactive) | 106% (inactive) | 101% (inactive) | 101% (inactive) | 101% (inactive) | 102% (inactive) | 87.6% (inactive) |
| CNC(=O)CCl | 101% (inactive) | 90.9% (inactive) | 102% (inactive) | 98.5% (inactive) | 107% (inactive) | 93.7% (inactive) | 106% (inactive) |  | 108% (inactive) | 114% (inactive) | 121% (inactive) | 92.5% (inactive) |  | 110% (inactive) | 104% (inactive) | 105% (inactive) | 102% (inactive) | 105% (inactive) | 96.3% (inactive) | 92.5% (inactive) |
| CCN1C(=O)CC(=O)N(CC)C1=S | 82% (inactive) | 103% (inactive) | 102% (inactive) | 172% (inactive) | 107% (inactive) | 92.1% (inactive) | 84.1% (inactive) | 97.6% (inactive) | 115% (inactive) | 122% (inactive) | 107% (inactive) | 95.8% (inactive) | 107% (inactive) | 100% (inactive) | 101% (inactive) | 111% (inactive) | 96.9% (inactive) | 105% (inactive) | 109% (inactive) | 102% (inactive) |
| COc1ccc2c(c1)C1(C)CCN(C)CC(C1)C2O (stereo unspecified) | 98.1% (inactive) | 81.7% (inactive) | 105% (inactive) | 100% (inactive) | 105% (inactive) | 101% (inactive) | 90.2% (inactive) | 94.8% (inactive) | 103% (inactive) | 104% (inactive) | 99.9% (inactive) | 93.3% (inactive) | 113% (inactive) | 97% (inactive) | 100% (inactive) |  | 97.2% (inactive) | 98.1% (inactive) | 95.1% (inactive) | 97% (inactive) |
| CC(C)c1cccc(C(C)C)c1O | 97% (inactive) and 103% (inactive) | 107% (inactive) and 103% (inactive) | 99.6% (inactive) and 93% (inactive) | 111% (inactive) and 110% (inactive) | 117% (inactive) and 101% (inactive) | 100% (inactive) | 98% (inactive) | 108% (inactive) | 116% (inactive) and 111% (inactive) | 109% (inactive) and 116% (inactive) | 92.8% (inactive) and 104% (inactive) | 95.7% (inactive) and 91.8% (inactive) | 114% (inactive) and 107% (inactive) | 109% (inactive) | 110% (inactive) and 97.7% (inactive) | 101% (inactive) and 103% (inactive) | 115% (inactive) and 97.4% (inactive) | 109% (inactive) and 111% (inactive) | 93.1% (inactive) and 75.5% (inactive) | 100% (inactive) |
| O=[N+]([O-])c1cc(Br)c(O)c(Br)c1 | 101% (inactive) | 93.5% (inactive) | 105% (inactive) | 96.9% (inactive) | 107% (inactive) | 95.8% (inactive) | 92.7% (inactive) | 102% (inactive) | 112% (inactive) |  | 123% (inactive) |  | 103% (inactive) | 90.2% (inactive) |  | 100% (inactive) | 108% (inactive) | 111% (inactive) | 98.9% (inactive) | 95.4% (inactive) |
| CN1[C@@H](CC(=O)c2ccccc2)CCC[C@H]1CC(=O)c1ccccc1 | 97.2% (inactive) | 96.7% (inactive) | 110% (inactive) | 110% (inactive) | 115% (inactive) | 111% (inactive) | 86.9% (inactive) | 108% (inactive) | 114% (inactive) | 108% (inactive) | 102% (inactive) |  | 111% (inactive) | 119% (inactive) | 102% (inactive) | 97.2% (inactive) | 111% (inactive) | 104% (inactive) | 93.8% (inactive) | 98.1% (inactive) |

From PubChem BioAssay (NCI)
